Reference: PubChem BioAssay (EPA / NIEHS)
Several values for one entry are separate records, joined by “and”; a condition that tells them apart may be missing. Identical values can stand only once. Activity calls are given as the source filed them. The calls were made as follows: active = hit-call score of the fitted dose curve at least 0.9, where 1 is the maximum; inactive = score below 0.9.

These molecules were tested on Interleukin 17F (IL17F), IL17F (gene 112744) (assay: BSK_BT_xIL17F: BioMAP Diversity Plus: BT Assay for Interleukin 17F (IL17F) Biomarker Activity (AID 2284243)). Conditions: primary human B cells with PBMC.
Protocol: BSK_BT is a cell-based, multiplexed-readout assay that uses B cell and peripheral blood mononuclear cells, a human vascular primary cell co-culture, with measurements taken at 24 hours after chemical dosing in a microplate: 96-well plate.BSK_BT_xIL17F is an assay component measured in the BSK_BT assay. It measures secreted IL-17F related to regulation of gene expression using LumineX xMAP technology.Data from the assay component BSK_BT_xIL17F was analyzed at the endpoint, BSK_BT_xIL17F, in the positive analysis fitting direction relative to DMSO as the negative control and baseline of activity. Using a type of cytokine quantitation reporter, gain or loss-of-signal activity can be used to understand protein changes. To generalize the intended target to other relatable targets, this assay endpoint is annotated to the 'cytokine' intended target family, where the subfamily is 'interleukins'.
The levels of cell surface (or secreted, indicated by the prefix "s") biomarker endpoints were measured by ELISA. Overt cytotoxicity to cells in confluent adherent cultures (all systems other than the BT system) was assessed by measuring total protein levels using sulforhodamine B (SRB) staining in parallel cultures at the time of biomarker measurements, indicated as SRB endpoints. For proliferation assays for adherent cell types, individual cell types are cultured at sub-confluence and relative cell numbers quantified by SRB staining at time points optimized for each system (48 h: 3C and CASM3C systems; 72 h: BT and HDF3CGF systems; 96 h: SAg system). SRB was performed by staining cells with 0.1% SRB after fixation with 10% TCA and reading wells at 560 nm.Viability and proliferation of PBMC (T cells) was quantified by Alamar Blue reduction for the SAg and BT systems. For PBMC viability (referred to as PBMC Cytotoxicity within the assay endpoint names), cells were plated (75,000/well in a 96-well plate) and then chemical samples added for 1 h before addition of activators, SEB and TSST-1 (20 ng/mL final concentration each). Cells were incubated for 90 h. Then, Alamar Blue (20 uL/well) (Invitrogen, Cat DAL1100) was added for 6 h, and the plates were read with a fluorescence microplate reader at 546/580 nm (excitation/emission). For PBMC proliferation, cells were plated and activated as above but incubated for only 16 h prior to addition of Alamar Blue. Plates were read after 6 h.

| SMILES | outcome | AC50 |
| --- | --- | --- |
| C=C(C)C(=O)OCCC(F)(F)C(F)(F)C(F)(F)C(F)(F)C(F)(F)C(F)(F)C(F)(F)C(F)(F)F | inactive |  |
| CC1=CC(C)C(C=O)C(C)C1 (stereo not given) (tested in a mixture with another compound) | inactive |  |
| O=C(O)C(F)(F)OC(F)(F)C(F)(F)OC(F)(F)C(F)(F)C(F)(F)C(F)(F)F | inactive |  |
| C=C1CC/C=C(\C)CC[C@@H]2[C@@H]1CC2(C)C | inactive |  |
| c1ccc(Sc2ccccc2)cc1 | inactive |  |
| O=C1OC2(c3ccc(O)cc3Oc3cc(O)ccc32)c2ccccc21 | inactive |  |
| CCOC(=O)C=Cc1ccccc1 | inactive |  |
| CCCCCCCCCCCCS | inactive |  |
| O=C(O)C(F)(F)C(F)(F)C(F)(F)C(F)(F)C(F)(F)C(F)(F)C(F)(F)C(F)F | inactive |  |
| CC(C)(C)c1cccc(O)c1 | inactive |  |
| Nc1ccc(N)c([N+](=O)[O-])c1 | inactive |  |
| c1ccc2c(c1)-c1ccc3ccc4cccc5cc-2c1c3c45 | inactive |  |
| OCC(F)(OC(F)(F)C(F)(OC(F)(F)C(F)(F)C(F)(F)F)C(F)(F)F)C(F)(F)F (stereo not given) |  | 5.47 µM (active) and 5.77 µM (active) |
| CC(=O)OCC=C(C)CCC=C(C)CCC=C(C)C |  | 30.3 µM (active) |
| CCCCCCCCCC(=O)OCC | inactive |  |
| CC=CC(=O)C1=C(C)C=CCC1(C)C | inactive |  |
| C=C(F)C(=O)OC(C(F)(F)F)C(F)(F)F | inactive |  |
| CC(=O)CCC=C(C)CCC=C(C)C | inactive |  |
| CCC(=O)OCC=Cc1ccccc1 | inactive |  |
| CCOC(=O)CCCCCCCCC(=O)OCC | inactive |  |
| CC(C)Cc1ccc(C(C)C(=O)O)cc1 (stereo not given) | inactive |  |
| OCCN1CCOCC1 | inactive |  |
| O=S(=O)(O)C(F)(F)C(F)(F)OC(F)(F)C(F)(F)F | inactive |  |
| CCCCCCCC1CCCC1=O (stereo not given) | inactive |  |
| COc1ccccc1NC(=O)CC(C)=O | inactive |  |
| C=CC(=O)OCC(CO)(COC(=O)C=C)COC(=O)C=C |  | 1.15 µM (active) |
| O=S1(=O)CC(Cl)(Cl)C(Cl)(Cl)C1 |  | 0.515 µM (active) |
| CC(=O)OC(C)(C)C1CC=C(C)CC1 (stereo not given) | inactive |  |
| NC(=O)c1c(Cl)cccc1Cl | inactive |  |
| CC1(C)[C@H](C=C(Cl)Cl)[C@H]1C(=O)OCc1cccc(Oc2ccccc2)c1 | inactive |  |
